FUS yeast rescue = rescues growth of FUS-expressing yeast; Potency, µM (series often up to 76.6 µM), most hits filed as activators; S. cerevisiae FUS-expressing, growth rescue, OD600, 24 h; 0.24% of 390,000 active; further: nearly all actives have a fitted effect of over 55% in size
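Steps: raffinose overnight preculture; dilution to OD 0.005 in 2% galactose minimal medium; compound addition (concentration series); 24hr at 30C, 99% humidity; absorbance read at 600 nm.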
TDP-43 yeast inh = inhibitors of TDP-43 toxicity in yeast; Potency, µM (doses to about 46.1 µM), actives largely listed as activators; 1.8% of 410,000 active; TDP-43 expressing yeast growth rescue, BacTiter-Glo, 24 h; further: nearly all actives have a fitted effect of over 50% in size
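Readout is BacTiter-Glo luminescence of cell growth, so inhibitors register as activators. TDP-43-expressing yeast at OD600=0.02 in galactose medium, after raffinose pregrowth to mid-log, were incubated with compound for 24 hr at 30 deg C.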
Abeta rescue = restores growth of yeast expressing A-beta42 peptide; yeast expressing A-beta42, growth rescue, OD600, 48 h; response scale: 0% DMSO, 100% iron-clioquinol control; Potency, µM (highest dose often 46.1 µM), usual class: activators; 0.063% of 410,000 active; AID 1347071; further: nearly all actives have a fitted effect of over 55% in size
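Yeast growth medium received pinned compounds, then yeast cells expressing toxic A-beta were added; plates incubated at 30 C for 48 hr. Growth read as absorbance at 600 nm, normalized to DMSO and equimolar FeCl3 plus clioquinol controls.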
aSyn rescue = rescues yeast growth from alpha-synuclein toxicity; AID 652106; Yeast expressing alpha-synuclein, growth rescue, BacTiter-Glo, 24 h; 0.14% of 370,000 active; Potency, µM (titrated, usually from 46.1 µM), hits mostly activators; further: nearly all actives have a fitted effect of over 65% in size
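Screening used galactose-induced yeast with toxic alpha-synuclein levels, exposed to compound for 24 hr at 30 deg C. Cell growth, read with BacTiter-Glo luminescence, gave the measured signal.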
pAkt inh = blocks phosphorylation of Akt. Neuro2A IGF-stimulated pAkt S473 HTRF, 20 min; active compounds read low. activity change, % for hits at 50 µM. 0.32% of 360,000 active. AID 651550; in the data active means activity change below about -80%; inconclusive means mostly about -51% to -80%
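Single-point screen (50 µM final compound) in Neuro2A cells stimulated 20 min with 6 nM IGF at 37 deg C. After lysis, Ser473-phosphorylated Akt read by HTRF (ex 330 nm, em 615/665 nm) as the 665/615 ratio.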
Of the large screens only hits and unclear results are named; the others gave an inactive call. The list is not random: actives were taken first. Their share in the collection is about 2.3%. Unless noted, the call rests on the fitted dose curve; in most records, active means well fitted curve in the direction sought with a large enough effect; inconclusive means small, poorly fitted or top-dose-only effect, or another doubt; inactive means no such curve, though single readings can be large; an effect the other way counts as inactive or inconclusive.

O=C(NC1CCN(Cc2ccccc2)CC1)c1ccc(Cn2c(=O)c3ccccc3n(Cc3ccc(F)cc3)c2=O)cc1	none (no result: aSyn rescue, pAkt inh)
CCc1ccccc1N1CC(c2nc3ccccc3n2CCOc2ccc(Cl)c(C)c2)CC1=O (centres undefined)	FUS yeast rescue 25.1µM (no result: aSyn rescue, pAkt inh)
CCC(Sc1nc2ccccc2c(=O)n1CCc1ccc(OC)c(OC)c1)C(=O)N(CC)CC (centres undefined)	FUS yeast rescue inconclusive (no result: aSyn rescue, pAkt inh)
O=C(/C=C/c1c(F)cccc1Cl)N1CCc2ccccc2C1	TDP-43 yeast inh 7.94µM, aSyn rescue inconclusive
Cc1cc(NC(=O)CSc2nc(-c3cccnc3)ccc2C#N)no1	FUS yeast rescue inconclusive
Cc1ccc(Cl)cc1NC(=O)c1ccc(NC(=O)N2CCSc3ncccc32)cc1	none (no result: aSyn rescue, pAkt inh)
COC(=O)c1sc(-c2ccccc2)cc1NC(=O)Nc1ccc(F)cc1	none (no result: aSyn rescue, pAkt inh)
CCOc1ccccc1NS(=O)(=O)c1ccc(Br)s1	aSyn rescue 14.1µM (no result: pAkt inh)
Cc1c(Cl)cccc1-n1nc(C)c2c(C)cc(=O)n(CC(=O)N3CCCc4ccccc43)c21	TDP-43 yeast inh inconclusive (no result: aSyn rescue, pAkt inh)
Cc1cccc(N2CCN(C(=O)C3(S(=O)(=O)c4ccc(Cl)cc4)CC3)CC2)c1C	FUS yeast rescue inconclusive, TDP-43 yeast inh 35.5µM
Cc1cc2n(n1)C(c1sccc1C)Nc1ccccc1-2 (centres undefined)	TDP-43 yeast inh 18µM
CCS(=O)(=O)n1nc(-c2ccc(Cl)cc2)nc1SC	TDP-43 yeast inh 15.8µM
Cc1cccc(OCC(=O)N2CCN(c3nnc(-c4ccccc4)c4ccccc34)CC2)c1	TDP-43 yeast inh 25.1µM, Abeta rescue inconclusive
COc1cc(NC(=O)Cn2cc(S(=O)(=O)c3ccccc3)c(=O)c3ccccc32)cc(OC)c1	none (no result: aSyn rescue, pAkt inh)
Cn1nc(-c2cccnc2)nc2c(=O)n(C)c(=O)nc1-2	none (no result: FUS yeast rescue, TDP-43 yeast inh, Abeta rescue, pAkt inh)
Cc1ccc(NC(=O)Cn2c(=O)nc(-c3ccccc3F)c3cc(Cl)ccc32)c(Br)c1	none (no result: aSyn rescue, pAkt inh)
Cc1ccc(F)cc1-c1nc(NCC2CC2)nc2ccsc12	TDP-43 yeast inh 20µM
Cc1ccc(N2CCN(C(=O)NCc3noc4ccc(C)cc34)CC2)c(C)c1	FUS yeast rescue inconclusive, TDP-43 yeast inh 20µM (no result: aSyn rescue, pAkt inh)
O=C(CSc1nnc(Cc2ccccc2)n1-c1cccc(Cl)c1)N1CCOCC1	pAkt inh -131.8%
CCN(C(=O)Cn1nc(Cc2cccnc2)c2ccccc2c1=O)c1cc(C)ccc1C	none (no result: aSyn rescue, pAkt inh)
COc1ccccc1CNC(=O)CC(c1ccc(C)cc1)N1Cc2ccccc2C1=O (centres undefined)	aSyn rescue inconclusive (no result: pAkt inh)
CCC(=O)N1CCc2cc(CNC(=O)Nc3cc(OC)c(OC)c(OC)c3)ccc21	none (no result: aSyn rescue, pAkt inh)
Cc1nc(-c2ccccn2)nc(SCC(=O)c2ccccc2)c1Cl	TDP-43 yeast inh 18µM
CC(C)C(=O)Nc1ncc(Cc2cccc(Cl)c2)s1	TDP-43 yeast inh 17.8µM, Abeta rescue inconclusive
CCCCn1c(=O)c2oc3ccccc3c2n(Cc2ccc(OC)cc2)c1=O	none (no result: aSyn rescue, pAkt inh)
N#CC(C#N)=C1C=CC=CN1/C(=C\c1ccccc1)C(=O)c1cccs1	TDP-43 yeast inh 4.5µM, aSyn rescue inconclusive
Cc1ccccc1-n1c(SCC(=O)c2cc(C)n(C)c2C)nnc1-c1cccnc1	none
Cc1ccc(-c2nc(CS(=O)(=O)CC(=O)Nc3ccc(Br)cc3F)c(C)o2)cc1	none (no result: aSyn rescue, pAkt inh)
O=C(C1CCCCC1)N1CCC(CO)(Cc2ccccc2Cl)CC1	Abeta rescue inconclusive, aSyn rescue inconclusive
O=C(NCc1ccco1)c1ccc2c(c1)OCCO2	none
CC(C)Cc1nc(N2CCN(C(=O)c3ccco3)CC2)c(C#N)c2c1CCCC2	FUS yeast rescue inconclusive, TDP-43 yeast inh inconclusive
O=C(CCC1CCCCC1)Nc1ccccc1-c1ccccc1	TDP-43 yeast inh 14µM
CC(C)(C)c1ccc(C(=O)N2CCC2(C)C(=O)Nc2cccc3ncccc23)cc1 (centres undefined)	TDP-43 yeast inh 25µM
O=C(N/N=C/c1ccc(O)cc1)c1cc(-c2ccccc2)nc2ccccc12	none
CCN(C(=O)c1cn(CC)c(=O)c2cc(OC)c(OC)cc12)c1ccc(C)c(C)c1	none (no result: aSyn rescue, pAkt inh)
CCc1sc(C(=O)Nc2ccc(NC(C)=O)cc2)cc1C	none
O=S(=O)(Nc1ccc(F)cc1F)c1ccc(Br)s1	TDP-43 yeast inh 20µM (no result: aSyn rescue, pAkt inh)
CC(=O)Oc1ccc(-c2csc(Nc3ccc(Cl)cn3)n2)cc1	TDP-43 yeast inh 13µM
Cc1ccc(-n2cnc3cc(C(=O)NCCC4=CCCCC4)ccc32)c(C)c1	FUS yeast rescue inconclusive, TDP-43 yeast inh 25.1µM (no result: aSyn rescue, pAkt inh)
Cc1ccc(NC(=O)C2CCCN2C(=O)NCc2ccccc2)cc1 (centres undefined)	none
CCOc1ccc(C(=O)CCC(=O)NCC(=O)Nc2ccc(F)c(F)c2F)cc1	aSyn rescue 28µM
COc1ccc(/C=C/C(=O)Nc2ccc3nc(N4CCC(C)CC4)cc(C)c3c2)cc1OC	none (no result: aSyn rescue, pAkt inh)
CC(C)c1ccc(NC(=O)c2cn(C3CCCC3)c(=O)c3c2c2ccccc2n3C)cc1	none (no result: aSyn rescue, pAkt inh)
COc1ccc(NC(=O)CC2C(=O)N(c3ccccc3)C(=O)N2C2CCCCC2)cc1 (centres undefined)	none (no result: aSyn rescue, pAkt inh)
c1ccc2c(c1)OCCOCCOc1ccccc1OCCOCCO2	TDP-43 yeast inh 11µM
Cc1cc(C)c(Cn2c3ccccc3c3cnn(CC(=O)NCCc4ccccc4)c(=O)c32)c(C)c1	none (no result: aSyn rescue, pAkt inh)
Cc1ccc(SCc2nc(-c3ccc(C(=O)NCc4ccccc4Cl)cc3)oc2C)cc1	none (no result: aSyn rescue, pAkt inh)
Cc1ccc2onc(CC(=O)N3CCN(c4cccc(C)c4C)CC3)c2c1	FUS yeast rescue inconclusive, TDP-43 yeast inh 25.1µM (no result: aSyn rescue, pAkt inh)
COc1ccc(Nc2ncnc3c2cnn3Cc2ccccc2)cc1OC	none
Cc1ccc(NC(=O)N2CCN(C/C=C/c3ccccc3)CC2)cc1	none
c1ccc(Sc2ncnc3c2oc2ccccc23)cc1	TDP-43 yeast inh 12.6µM
C=C1CSc2nc(=O)c3c4c(sc3n21)CCC4	pAkt inh -115.0%
Cc1cccc(N2CCN(C(=O)CS(=O)(=O)Cc3nc(-c4ccccc4C)oc3C)CC2C)c1 (centres undefined)	FUS yeast rescue inconclusive, TDP-43 yeast inh 25µM (no result: aSyn rescue, pAkt inh)
O=C(Nn1cnnc1)c1cc2cc(Br)ccc2oc1=O	pAkt inh -93.3%
Cc1cccc(C)c1NC(=S)NCCSc1ccc(Cl)cc1	TDP-43 yeast inh 22.4µM
Cc1ccc(-c2csc(Nc3ccccn3)n2)cc1	TDP-43 yeast inh 3.2µM, Abeta rescue inconclusive
CCN(C(=O)Cn1nc(Cc2ccncc2)c2ccccc2c1=O)c1cccc(Cl)c1	none (no result: aSyn rescue, pAkt inh)
CC(=O)n1c2c(c3ccccc31)OC(N)=C(C#N)C2c1ccc(C(C)C)cc1 (centres undefined)	aSyn rescue 20µM
O=C(Cn1cnc2c(nc3n2CCCCC3)c1=O)Nc1ccc(F)cc1	TDP-43 yeast inh inconclusive (no result: aSyn rescue, pAkt inh)
COc1cc(/C=C/C(=O)N2CCC=CC2=O)cc(OC)c1OC	TDP-43 yeast inh 22µM

Bioassay records from PubChem BioAssay.
